Assay [1] is described as follows: qHTS RealTime-Glo MT Cell Viability Assay in HEK293 cells - 0 hour (AID 1224880). Note: top concentration of the series differs between compounds; nearly all actives have a fitted effect of over 45% in size. The procedure, abridged: (§1)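 Cells were seeded together with NanoLuc luciferase and a prosubstrate that viable cells reduce to a luciferase substrate. After a 5 h incubation at 37 C/5% CO2, compounds were added and luminescence was measured repeatedly during 40 h of treatment.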
Assay [2] in a line: A CellTox Green Cytotoxicity Assay to monitor cytotoxicity in HEK293 cells - 32 hour (AID 1224881). Note: nearly all actives have a fitted effect of over 40% in size. Note: potency is the fitted concentration of half-maximal effect. The procedure, abridged: (§2)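 Nonlytic real-time cytotoxicity: HEK293 + CellTox Green reagent plated, 5 h preincubation, pintool compound addition (23 nL in DMSO), 37 C for 40 h, fluorescence measured at successive time points.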
Assay [3] can be described thus: A CellTox Green Cytotoxicity Assay to monitor cytotoxicity in HepG2 cells - 0 hour (AID 1224882). Note: nearly all actives have a fitted effect of over 35% in size. Note: potency is the fitted concentration of half-maximal effect. The procedure, abridged: (§3)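 Read-out is fluorescence of a cyanine dye excluded from live cells that stains DNA of dead HepG2 cells, with signal proportional to cytotoxicity. Plates were read at 0, 8, 16, 24, 32 and 40 h after compound addition.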
Assay [4] is described as follows: A CellTox Green Cytotoxicity Assay to monitor cytotoxicity in HepG2 cells - 32 hour (AID 1224883). Note: nearly all actives have a fitted effect of over 50% in size. Note: potency is the fitted concentration of half-maximal effect. The procedure, abridged:
as §3

A short description of assay [5]: A CellTox Green Cytotoxicity Assay to monitor cytotoxicity in HEK293 cells - 8 hour (AID 1224884). Note: nearly all actives have a fitted effect of over 35% in size. Note: potency is the fitted concentration of half-maximal effect. The procedure, abridged:
as §2

Assay [6] in a line: qHTS RealTime-Glo MT Cell Viability Assay in HepG2 cells - 16 hour (AID 1224885). Note: nearly all actives have a fitted effect of over 50% in size. The procedure, abridged:
(§4)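 Real-time, nonlytic viability: 600 HepG2 cells/well mixed with NanoLuc enzyme plus prosubstrate; 5 h settle, compound (DMSO) added by pintool; luminescence monitored over 40 h at 37 C.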

Assay [7] can be described thus: qHTS RealTime-Glo MT Cell Viability Assay in HEK293 cells - 24 hour (AID 1224886). Note: top concentration of the series differs between compounds; nearly all actives have a fitted effect of over 50% in size. The procedure, abridged: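 Cells + reagent dispensed (600 cells/well, HEK293) → 5 h at 37 C/5% CO2 → 23 nL compound in DMSO pinned → 40 h at 37 C → luminescence read at 0, 8, 16, 24, 32, 40 h.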
Background: In qHTS, concentration-response curves come from the screen itself.

A short description of assay [8]: qHTS RealTime-Glo MT Cell Viability Assay in HEK293 cells - 8 hour (AID 1224887). Note: top concentration of the series differs between compounds; nearly all actives have a fitted effect of over 50% in size. The procedure, abridged:
as §1

Assay [9] can be described thus: A CellTox Green Cytotoxicity Assay to monitor cytotoxicity in HEK293 cells - 16 hour (AID 1224888). Note: nearly all actives have a fitted effect of over 35% in size. Note: potency is the fitted concentration of half-maximal effect. The procedure, abridged:
as §2

A short description of assay [10]: qHTS RealTime-Glo MT Cell Viability Assay in HepG2 cells - 0 hour (AID 1224889). Note: nearly all actives have a fitted effect of over 50% in size. The procedure, abridged: as §4
Assay [11] is described as follows: A CellTox Green Cytotoxicity Assay to monitor cytotoxicity in HepG2 cells - 8 hour (AID 1224890). Note: nearly all actives have a fitted effect of over 45% in size. Note: potency is the fitted concentration of half-maximal effect. The procedure, abridged: as §3
A short description of assay [12]: qHTS assay to identify small molecule antagonists of the estrogen receptor alpha (ER-alpha) signaling pathway using the BG1 cell line in the presence of 0.1 nM 17-beta-estradiol - cell viability counter screen (AID 1259241). Note: nearly all actives have a fitted effect of over 40% in size. The procedure, abridged:
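Cytotoxicity counter-screen: live-cell protease activity measured by fluorescence (30 min reagent step) in the same wells. Cells were VM7Luc4E2 with endogenous ER-alpha and ERE-driven luciferase, treated 22 hr at 37C alongside 0.1 nM 17beta-estradiol final.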

Assay [13] is described as follows: qHTS assay to identify small molecule antagonists of the androgen receptor (AR) signaling pathway using the MDA cell line in the presence of 0.5 nM R1881 - cell viability counter screen (AID 1259242). Note: nearly all actives have a fitted effect of over 45% in size. The procedure, abridged: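 Counter screen for cytotoxicity run in the same wells as the AR antagonist reporter screen: MDA-kb2 cells were treated 16 hr with test compounds and 0.5 nM R1881, then live-cell protease activity was measured by fluorescence.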

Assay [14] is described as follows: qHTS assay to identify small molecule HDAC inhibitors (AID 1259364). Note: top concentration of the series differs between compounds; nearly all actives have a fitted effect of over 45% in size. The procedure, abridged: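 Luminescence from a cell-permeant luminogenic class I/II HDAC substrate reports endogenous deacetylase activity in intact HCT-116 cells treated with compounds for 2 h.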
Assay [15] in a line: qHTS assay to identify small molecule HDAC inhibitors - cell viability counter screen (AID 1259365). The procedure, abridged: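 CellTiter-Glo luminescence (30 min, room temperature) reported viability after a 2 h compound exposure at 37 C. Cells: wild-type HCT-116, 1,500 per well, seeded the night before.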
Assay [16] can be described thus: qHTS assay to identify small molecule agonists of the sonic hedgehog signaling (Shh) pathway - cell viability counter screen (AID 1259366). Note: nearly all actives have a fitted effect of over 50% in size. The procedure, abridged: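 Cytotoxicity counter screen: CellTiter-Fluor reagent added after 23 h compound exposure, then 1 h at 37C and fluorescence read. Cells were 3T3 Gli1-Luc, seeded 2,000 per well and dosed 4 h post-plating.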

The nature of assay [17]: qHTS assay to identify small molecule antagonists of the sonic hedgehog signaling (Shh) pathway - cell viability counter screen (AID 1259367). Note: nearly all actives have a fitted effect of over 55% in size. The procedure, abridged: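 Cells: 3T3 Gli1-Luc, 2,000/well, 4 hr pre-incubation. Compounds in DMSO, then conditioned medium. Incubation 24 hr, 37C, 5% CO2. CellTiter-Fluor at 23 hr, 1 hr, fluorescence.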
The target in assay [18] is Estrogen receptor (Homo sapiens) (UniProt P03372). The assay can be described thus: qHTS assay to identify small molecule antagonists of the estrogen receptor alpha (ER-alpha) signaling pathway using the BG1 cell line in the presence of 0.1 nM 17-beta-estradiol (AID 1259244). Note: nearly all actives have a fitted effect of over 50% in size. The procedure, abridged: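 Cells: VM7Luc4E2, endogenous ER-alpha, 4x ERE-luc stable. Pre-culture 5 d, phenol red-free, charcoal-stripped FBS. Plated 24 h, compound + E2 0.1 nM final, 22 h 37C/5% CO2. Readout ONE-Glo luminescence.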
Estrogen receptor (Homo sapiens), sequence (P03372 whole entry, looked up): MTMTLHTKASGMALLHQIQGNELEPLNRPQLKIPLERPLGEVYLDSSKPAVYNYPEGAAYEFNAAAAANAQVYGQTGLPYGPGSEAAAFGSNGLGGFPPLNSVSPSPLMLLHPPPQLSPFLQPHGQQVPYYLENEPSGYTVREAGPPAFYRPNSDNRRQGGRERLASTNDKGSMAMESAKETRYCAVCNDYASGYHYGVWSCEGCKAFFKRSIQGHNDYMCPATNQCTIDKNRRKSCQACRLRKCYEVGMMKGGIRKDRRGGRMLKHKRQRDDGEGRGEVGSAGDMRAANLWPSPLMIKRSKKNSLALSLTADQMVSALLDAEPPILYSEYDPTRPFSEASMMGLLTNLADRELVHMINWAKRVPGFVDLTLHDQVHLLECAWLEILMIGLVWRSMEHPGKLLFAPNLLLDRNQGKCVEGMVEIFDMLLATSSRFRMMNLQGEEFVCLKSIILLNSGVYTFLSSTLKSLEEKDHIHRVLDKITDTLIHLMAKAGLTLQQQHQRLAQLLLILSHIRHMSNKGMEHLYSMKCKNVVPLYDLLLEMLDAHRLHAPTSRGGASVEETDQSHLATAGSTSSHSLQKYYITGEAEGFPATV

Assay [19] is described as follows: qHTS assay to identify small molecule phospholipidosis (PLD) inducers (AID 1259344; active = well fitted curve in the direction sought with a large enough effect; an effect the other way counts as inactive or inconclusive). The procedure, abridged:
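Phospholipidosis is scored by imaging LipidTOX-stained pits in HepG2 cells exposed to compound for 24 h at 37 C; pit counts and integrated intensities per well and per cell serve as outputs.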

Unmarked numbers belong to inactive results. Inconclusive results are not listed. Active and inactive are the calls of the source. Unless noted, calls come from the whole dose curve; as a rule, active = well fitted curve in the direction sought with a large enough effect in the repeat runs; inconclusive = weak or mixed curves; inactive = no such curve, though single readings can be large; an effect the other way counts as inactive or inconclusive.

With `CO/N=C(/C(=O)N[C@@H]1C(=O)N2C(C(=O)OCOC(=O)C(C)(C)C)=C(C)CS[C@H]12)c1csc(N)n1`, the Potency result in [1], in assay [2], in assay [3], in assay [4], in assay [5] and in assay [6] was “inactive” in each case. The Potency entry in assay [7], in assay [8], in assay [9], in assay [10], in [11] and in assay [13] was “inactive” throughout. Further, the Potency result in assay [14], in assay [16] and in assay [17] was “inactive” throughout. The result in [12] and in assay [15] was inactive.
Consider `NS(=O)(=O)c1cc(C(=O)O)cc(N2CCCC2)c1Oc1ccccc1`, for which the Potency entry in [1], in assay [2], in [3], in assay [4], in assay [5] and in assay [6] was “inactive” each time. For the same compound, the Potency result in assay [7], in assay [8], in [9], in assay [10], in assay [11] and in [13] was “inactive” each time. Further, the Potency entry in assay [14], in [16] and in assay [17] was “inactive” each time. Besides, the result in assay [12], in [18] and in [15] was inactive.
Regarding `N=c1nc(N2CCCCC2)cc(N)n1O`, the Potency entry in assay [1], in assay [2], in [3], in assay [4], in assay [5] and in assay [6] was “inactive” in each case. Besides, the Potency entry in assay [7], in [8], in assay [9], in assay [10], in assay [11] and in assay [13] was “inactive” each time. In addition, the Potency entry in assay [19], in [14], in [16] and in assay [17] was “inactive” throughout. Besides, the outcome in assay [12], in assay [18] and in [15] was inactive.
Regarding `Cc1cccc(C)c1NC(=O)C(C)N` (centres undefined), the Potency entry in [1], in [6], in assay [7], in [8], in assay [10] and in assay [13] was “inactive” throughout. Moreover, the Potency result in assay [14], in assay [16] and in [17] was “inactive” throughout. The Potency in assay [2] is 19 µM (active); in assay [3], 21.3 µM (active); in assay [4], 21.3 µM (active); in [5] it was 19 µM (active); in [9], 19 µM (active); in [11], 21.3 µM (active). Moreover, the result in [12], in assay [18] and in assay [15] was inactive.
Take `CC1=CC(C)C(C=O)CC1` (centres undefined): the Potency entry in assay [1], in assay [2], in assay [3], in assay [4], in assay [5] and in assay [6] was “inactive” throughout. Further, the Potency entry in assay [7], in assay [8], in [9], in assay [10], in assay [11] and in assay [13] was “inactive” each time. Moreover, the Potency entry in assay [14], in [16] and in [17] was “inactive” each time. For the same compound, the outcome in assay [12], in assay [18] and in [15] was inactive.
With `Nc1c[n+](N2CCOCC2)no1`, the Potency entry in assay [1], in assay [2], in assay [3], in assay [4], in assay [5] and in [6] was “inactive” in each case. Also, the Potency result in assay [7], in [8], in assay [9], in [10], in assay [11] and in [13] was “inactive” throughout. The Potency result in assay [19], in assay [14], in assay [16] and in assay [17] was “inactive” each time. The outcome in assay [12], in assay [18] and in assay [15] was inactive.

For the origin of these results see PubChem BioAssay (Tox21).
